The source made the active and inactive calls. Calls come from the whole dose curve; as a rule, active = well fitted activation curve with a large enough effect; inconclusive = small, poorly fitted or top-dose-only effect; inactive = flat fitted curve, though single readings scatter. Peptide text beside a SMILES is read from it.

A short description of the experiment: Cellular Toxicity (caspase-3) HepG2 (AID 654).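 Note: cells exposed to compound for 16 hours before reading.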 Conditions: HepG2 caspase-3 activation, luminescence, 0% = DMSO only, 100% = tamoxifen; series mostly up to 92.2 µM. An excerpt: NIH Chemical Genomics Center [NCGC]
NIH Molecular Libraries Screening Centers Network [MLSCN]
National Institutes of Environmental Health Sciences [NIEHS]
National Toxicology Program [NTP]
We have developed a 1536-well cell-based assay for quantitative high throughput screening (qHTS) against a number of cell lines to determine in vitro caspase 3/7 of small molecules. This particular assay uses the HepG2 cell line which is derived from human hepatocellular carcinoma.
NCGC Assay Protocol Summary:
The Caspase-Glo 3/7 assay (Promega) is a homogeneous method to measure caspase-3 and caspase-7 activities in cultured cells. The quantitation of caspase 3/7 activity is based on the cleavage of a peptide-aminoluciferin substrate. After caspase cleaves the substrate the free aminoluciferin is liberated and serves as the substrate of luciferase, which generates the light. The luminescent signal is proportional to amount of caspase 3/7 activity present.
Using the Caspase-Glo 3/7 assay, the amount of caspase 3/7 activity was measured in the HepG2 cell line with complete culture medium following compound treatment for 16 hours. The assay was performed in opaque white 1536-well plates. In the screen, tamoxifen and doxorubicin were used as positive controls. Library compounds were measured for their ability to cause the activation of caspase 3/7 in the cell line, as reflected by an increase in luminescence signal, in a concentration-dependent manner. Data were normalized to the controls for basal activity (DMSO only) and 100% stimulation (100 uM tamoxifen). AC50 values were determined from concentration-response data modeled with the standard Hill equation.
qHTS protocol for caspase 3/7 assay in HepG2 cells
[Step] [Parameter] [Value] [Description]
1. Reagent; 5 uL; 1500 HepG2 cells/well
2. Time; 5 hr; 37 °C incubation
4. Controls; 23 nL; Tamoxifen 0.23 uM to 100 uM & Doxorubicin 7.0 pM to 100 uM
5. Time; 16 hr; 37 °C incubation
6. Reagent; 5 uL; Caspase-Glo 3/7 reagent
7. Time; 20 min; Room Temperature
8. Detection; Luminescence; Viewlux plate reader
Keywords: caspase 3/7, apoptosis, HepG2 cell line, luminescence, NTPHTS, NTPHTS_NCGC, NIEHS, EPA, DSSTox, MLSMR, MLSCN, NIH Roadmap, qHTS, NCGC
Turning to `Cc1ccc(C)c(OCCCC(C)(C)C(=O)O)c1`, the call was inactive.

Turning to `CCCCC(CC)COC(=O)C(C#N)=C(c1ccccc1)c1ccccc1` (stereo not drawn), the molecule was classed as inactive.

For the molecule `Nc1ccc(S(N)(=O)=O)cc1`, the outcome was inactive.

As to `COC(=O)[C@H](Cc1ccccc1)NC(=O)[C@@H](N)CC(=O)O` (H-Asp-Phe-OMe), the call was inactive.

Take `NS(=O)(=O)c1cc(C(=O)O)c(NCc2ccco2)cc1Cl`: the call was inactive.

With `CCCc1cc(=O)[nH]c(=S)[nH]1`, the molecule was called inactive.

For the molecule `CC(=O)Nc1ccc(O)cc1`, the outcome was inactive.

With `CS(=O)(=O)OCCCCOS(C)(=O)=O`, the outcome was inactive.

`COc1c2occc2cc2ccc(=O)oc12`: the call was inactive.

As for `c1ccc2[nH]c(-c3cscn3)nc2c1`, the molecule was classed as inactive.

As to `Cc1cc(O)c2c(c1)C(=O)c1cc(O)cc(O)c1C2=O`, the molecule was called inactive.

For the molecule `CCc1nc(N)nc(N)c1-c1ccc(Cl)cc1`, the result was inactive.

On to `CN(C)c1ccc2nc3ccc(=[N+](C)C)cc-3sc2c1`, for which the molecule was classed as inactive.
